According to PubChem BioAssay:
For some assays here: Measured potencies and affinities stand elsewhere. Calls of active or inactive are those of the source. Unless noted, how the calls were made is not given here.

Key:
[1] = antimalarial activity against Dd2 strain (AID 2302;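 active means growth inhibition above 50% at the single 2 µM test dose, taken to imply half-maximal potency below 2 µM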;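 further: 0% = DMSO untreated growth and 100% = chloroquine plus artemisinin killed control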); conditions: P. falciparum Dd2 in RBCs, LDH growth readout, 72 h; at 2 µM; hits give high values
[2] = human hepatoma cell viability loss – ATP luminescence, cytotoxicity control for P. falciparum antimalarial project, primary screen (AID 2303;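 active means inhibition above 50%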;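 further: 0% = DMSO wells and 100% = digitonin-killed cells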); conditions: HepG2 viability, 24-48 h, at 10 µM, hits give high values
[3] = biological target: L-lactate dehydrogenase (Plasmodium falciparum (isolate CDC / Honduras)) (UniProt Q27743); experiment: PfLDH activity inhibition – cell lysate, 3D7 strain, counter-screen for P. falciparum growth inhibition project (AID 2304);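 further: 0% = vehicle and 100% = reference inhibitor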; conditions: P. falciparum 3D7 crude extract, LDH APAD/NBT absorbance; at 2 µM; hits give high values
Chain of L-lactate dehydrogenase (Plasmodium falciparum (isolate CDC / Honduras)) (Q27743 whole entry, looked up): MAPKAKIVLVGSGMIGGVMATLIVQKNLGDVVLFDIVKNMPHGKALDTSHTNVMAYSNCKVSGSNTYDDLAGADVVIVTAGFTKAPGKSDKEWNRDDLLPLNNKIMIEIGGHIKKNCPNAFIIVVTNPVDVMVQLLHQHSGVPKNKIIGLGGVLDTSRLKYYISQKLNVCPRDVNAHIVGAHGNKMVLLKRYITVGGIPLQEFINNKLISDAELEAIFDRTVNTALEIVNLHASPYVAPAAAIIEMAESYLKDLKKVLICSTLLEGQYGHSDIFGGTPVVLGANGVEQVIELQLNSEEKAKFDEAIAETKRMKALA

[4] = inhibition of 3D7 malaria parasite growth – strain 3D7 (AID 2306);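 further: 0% = DMSO wells and 100% = chloroquine plus artemisinin control wells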; conditions: P. falciparum 3D7 erythrocytic growth, LDH absorbance, 72 h; at 2 µM; hits give high values
[5] = biological target: Calcium-dependent protein kinase 1 (Plasmodium falciparum (isolate 3D7)) (UniProt P62344); experiment: PfCDPK1 kinase inhibitors, biochemical, TCAMS library (AID 1159585; cut-off not given, nearly all actives have IC50 up to about 0.98 µM;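 further: inhibitors leave more ATP so luminescence rises with inhibition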); conditions: recombinant PfCDPK1, Kinase-Glo ATP depletion luminescence
Chain of Calcium-dependent protein kinase 1 (Plasmodium falciparum (isolate 3D7)) (P62344 whole entry, looked up): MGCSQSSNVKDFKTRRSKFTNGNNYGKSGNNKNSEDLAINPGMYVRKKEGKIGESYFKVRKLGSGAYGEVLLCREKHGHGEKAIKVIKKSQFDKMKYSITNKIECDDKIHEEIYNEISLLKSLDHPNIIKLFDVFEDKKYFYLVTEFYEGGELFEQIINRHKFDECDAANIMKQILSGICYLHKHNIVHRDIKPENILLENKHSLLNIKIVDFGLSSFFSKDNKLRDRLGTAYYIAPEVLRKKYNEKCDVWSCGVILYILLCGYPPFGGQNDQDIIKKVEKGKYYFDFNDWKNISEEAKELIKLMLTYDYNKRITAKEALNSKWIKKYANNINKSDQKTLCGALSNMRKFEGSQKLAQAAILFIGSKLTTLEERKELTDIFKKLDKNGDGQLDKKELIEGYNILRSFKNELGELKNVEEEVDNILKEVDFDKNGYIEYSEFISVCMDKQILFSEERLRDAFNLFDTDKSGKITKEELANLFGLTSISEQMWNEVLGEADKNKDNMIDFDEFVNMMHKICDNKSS

[6] = biological target: Plasmodium falciparum protein kinase 6 (PK6, PF3D7_1337100) (UniProt Q8IDW1); experiment: PfPK6 kinase inhibitors, biochemical, TCAMS library (AID 1159586); conditions: recombinant PfPK6, Kinase-Glo ATP depletion luminescence
Chain of Plasmodium falciparum protein kinase 6 (PK6, PF3D7_1337100) (Q8IDW1 1-305): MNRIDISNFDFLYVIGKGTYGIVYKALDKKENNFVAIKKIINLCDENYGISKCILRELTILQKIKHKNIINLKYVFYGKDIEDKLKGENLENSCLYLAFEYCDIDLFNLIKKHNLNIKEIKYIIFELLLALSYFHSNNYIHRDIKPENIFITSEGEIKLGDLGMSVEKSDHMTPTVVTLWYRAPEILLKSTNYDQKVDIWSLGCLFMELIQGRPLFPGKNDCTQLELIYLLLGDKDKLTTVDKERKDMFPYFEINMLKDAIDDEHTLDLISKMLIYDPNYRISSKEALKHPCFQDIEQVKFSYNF

[7] = biological target: Protein kinase 7 (PK7), Plasmodium falciparum 3D7 (PF3D7_0213400) (UniProt Q7YTF7); experiment: inhibition of Plasmodium PK7 catalytic activity – biochemical, TCAMS antimalarial set, Kinase-Glo luminescence (AID 1159587); conditions: recombinant PfPK7, Kinase-Glo ATP depletion luminescence
Chain of Protein kinase 7 (PK7), Plasmodium falciparum 3D7 (PF3D7_0213400) (Q7YTF7 1-343): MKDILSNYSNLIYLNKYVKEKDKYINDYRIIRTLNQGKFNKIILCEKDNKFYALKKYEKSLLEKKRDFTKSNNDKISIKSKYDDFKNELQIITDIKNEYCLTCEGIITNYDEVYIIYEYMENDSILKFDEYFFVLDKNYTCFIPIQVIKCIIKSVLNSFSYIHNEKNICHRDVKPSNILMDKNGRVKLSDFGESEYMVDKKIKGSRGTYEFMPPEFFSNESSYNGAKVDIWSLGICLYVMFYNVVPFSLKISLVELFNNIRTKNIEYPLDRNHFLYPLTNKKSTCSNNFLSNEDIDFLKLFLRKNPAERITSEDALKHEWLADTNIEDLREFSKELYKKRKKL

[8] = biological target: Calcium-dependent protein kinase 4 (Plasmodium falciparum (isolate 3D7)) (UniProt Q8IBS5); experiment: PfCDPK4 kinase inhibitors, biochemical, TCAMS library (AID 1159588; cut-off not given, nearly all actives have IC50 up to about 0.91 µM); conditions: recombinant PfCDPK4, Kinase-Glo ATP depletion luminescence
Chain of Calcium-dependent protein kinase 4 (Plasmodium falciparum (isolate 3D7)) (Q8IBS5 whole entry, looked up): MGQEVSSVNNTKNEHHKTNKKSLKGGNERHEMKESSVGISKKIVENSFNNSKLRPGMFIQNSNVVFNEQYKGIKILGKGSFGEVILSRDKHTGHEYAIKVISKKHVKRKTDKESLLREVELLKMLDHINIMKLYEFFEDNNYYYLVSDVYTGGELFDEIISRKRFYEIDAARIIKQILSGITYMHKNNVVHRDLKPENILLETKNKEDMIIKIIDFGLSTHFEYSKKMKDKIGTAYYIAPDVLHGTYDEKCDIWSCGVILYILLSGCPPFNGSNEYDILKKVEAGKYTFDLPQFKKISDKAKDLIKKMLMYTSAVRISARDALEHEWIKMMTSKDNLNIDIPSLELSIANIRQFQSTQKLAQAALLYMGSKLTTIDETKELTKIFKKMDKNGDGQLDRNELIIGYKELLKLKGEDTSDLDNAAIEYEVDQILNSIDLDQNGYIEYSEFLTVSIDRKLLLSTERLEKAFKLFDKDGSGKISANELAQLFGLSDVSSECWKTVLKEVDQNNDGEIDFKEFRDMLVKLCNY

Cc1cccc2[nH]c(-c3ccc(-c4ccc(CN5CCC(C(N)=O)CC5)cc4)cc3)nc12
active: growth inhibition [4] 91%
inactive: growth inhibition [1] 32% | inhibition [2] 8% | inhibition [3] 1% | outcome [5] | outcome [6] | outcome [7] | outcome [8]

CCc1nc(N)nc(N)c1-c1ccccc1
inactive: growth inhibition [1] 1% | inhibition [3] -2% | outcome [5] | outcome [6] | outcome [7] | outcome [8]
active: inhibition [2] 53% | growth inhibition [4] 92%

O=S(=O)(c1cccc(F)c1)c1ccc(Nc2ncnc3cc(Br)sc23)cc1Cl
inactive: growth inhibition [1] 11% | inhibition [2] 20% | inhibition [3] -2% | outcome [5] | outcome [6] | outcome [7] | outcome [8]
active: growth inhibition [4] 86%

CC(=O)N(C)c1cccc(C(=O)Nc2ccc(-c3cccc(-c4nc5ccc(C(F)(F)F)cc5[nH]4)c3)cc2)c1
active: inhibition [2] 79% | growth inhibition [4] 94%
inactive: growth inhibition [1] 10% | inhibition [3] -2% | outcome [5] | outcome [6] | outcome [7] | outcome [8]

COc1ccc(CC(=O)Nc2ccc(Nc3nc(C)cc(N(C)C)n3)cc2)cc1
inactive: growth inhibition [1] 31% | inhibition [2] 17% | inhibition [3] -3% | outcome [5] | outcome [6] | outcome [7] | outcome [8]
active: growth inhibition [4] 97%

Cc1cc(NCCC(=O)NCc2cccc(F)c2)nc(Nc2ccccc2)n1
active: growth inhibition [4] 94%
inactive: growth inhibition [1] 15% | inhibition [2] -4% | inhibition [3] -3% | outcome [5] | outcome [6] | outcome [7] | outcome [8]

Cc1cc(NCCC(=O)Nc2ccccc2)nc(NCC2CCCCC2)n1
active: growth inhibition [1] 62% | growth inhibition [4] 100%
inactive: inhibition [2] 14% | inhibition [3] 3% | outcome [5] | outcome [6] | outcome [7] | outcome [8]

COc1cccc(CNc2noc(-c3c(-c4ccccc4)noc3C)n2)c1OC
inactive: inhibition [2] -3% | inhibition [3] -2% | outcome [5] | outcome [6] | outcome [7] | outcome [8]
active: growth inhibition [1] 86% | growth inhibition [4] 97%

CNC(=O)c1cncc(/C=C/c2ccccc2S(N)(=O)=O)c1
active: growth inhibition [1] 77% | growth inhibition [4] 100%
inactive: inhibition [2] 17% | inhibition [3] -1% | outcome [5] | outcome [6] | outcome [7] | outcome [8]

C[C@H](NC(=O)[C@H](CCCCNC(=O)OC(C)(C)C)NC(=O)OC(C)(C)c1ccc(-c2ccccc2)cc1)C(=O)OCc1ccccc1
inactive: growth inhibition [1] 1% | inhibition [2] 4% | inhibition [3] -7% | outcome [5] | outcome [6] | outcome [7] | outcome [8]
active: growth inhibition [4] 97%

COc1ccccc1CCNC(=O)c1cc(Br)cc(N2CCN(c3ccncc3)CC2)c1
inactive: growth inhibition [1] 32% | inhibition [2] 38% | inhibition [3] 4% | outcome [5] | outcome [6] | outcome [7] | outcome [8]
active: growth inhibition [4] 84%

CO/C(=C\C=C\c1cc2cc(Cl)c(Cl)cc2[nH]1)C(=O)NCCCN1CCN(C2CCCCC2)CC1
active: growth inhibition [1] 97% | inhibition [2] 60% | growth inhibition [4] 99%
inactive: inhibition [3] -3% | outcome [5] | outcome [6] | outcome [7] | outcome [8]

CCCc1cc(Cc2cnc(N)nc2N)cc(CC)c1OC
inactive: growth inhibition [1] 1% | inhibition [2] 4% | inhibition [3] -7% | outcome [5] | outcome [6] | outcome [7] | outcome [8]
active: growth inhibition [4] 97%

C=CCn1c(SCc2c(C)noc2C)nc2scc(-c3cccs3)c2c1=O
inactive: growth inhibition [1] 34% | inhibition [2] 13% | inhibition [3] 0% | outcome [5] | outcome [6] | outcome [7] | outcome [8]
active: growth inhibition [4] 88%

COc1ccc(-c2ccccc2OCCCNc2nc(NCCc3ccc(O)cc3)nc(N3CCNCC3)n2)cc1
active: growth inhibition [4] 99%
inactive: growth inhibition [1] 3% | inhibition [2] 36% | inhibition [3] -1% | outcome [5] | outcome [6] | outcome [7] | outcome [8]

Cc1cc(-c2cc3nc4c(c(=O)n3[nH]2)CCCC4)c(C)o1
inactive: inhibition [2] 4% | inhibition [3] -4% | outcome [5] | outcome [6] | outcome [7] | outcome [8]
active: growth inhibition [1] 82% | growth inhibition [4] 94%

CS(=O)(=O)c1ccc(-c2cncc(Cl)n2)cc1
active: growth inhibition [1] 95% | growth inhibition [4] 100%
inactive: inhibition [2] 8% | inhibition [3] 7% | outcome [5] | outcome [6] | outcome [7] | outcome [8]

O=C(Nc1ccc2c(c1)CCN2C1CCN(Cc2ccc(C(F)(F)F)cc2F)C1)c1ccco1 (stereo unspecified)
active: growth inhibition [1] 94% | growth inhibition [4] 91%
inactive: inhibition [2] 9% | inhibition [3] 1% | outcome [5] | outcome [6] | outcome [7] | outcome [8]

CCC(COCc1ccc(Cl)cc1)N(C)CCN(C)C(CC)COCc1ccc(Cl)cc1 (stereo unspecified)
active: growth inhibition [1] 78% | inhibition [2] 89% | growth inhibition [4] 95%
inactive: inhibition [3] -5% | outcome [5] | outcome [6] | outcome [7] | outcome [8]

O=C(NCCCCCN1CCC(c2c[nH]c3ccccc23)CC1)Nc1ccc(Cl)cc1Cl
inactive: growth inhibition [1] 15% | inhibition [3] -2% | outcome [5] | outcome [6] | outcome [7] | outcome [8]
active: inhibition [2] 71% | growth inhibition [4] 99%

CCCNCc1ccc(-c2ccc(CN(C(=O)c3nn(-c4ccccc4)nc3C)C(C)CN(C)C)cc2)nc1 (stereo unspecified)
inactive: inhibition [2] 27% | inhibition [3] -8% | outcome [5] | outcome [6] | outcome [7] | outcome [8]
active: growth inhibition [1] 95% | growth inhibition [4] 95%

Cc1cc(C)c(NC(=O)N2CCCN(CCCCCNC(=O)/C=C/c3ccc(Cl)c(Cl)c3)CC2)c(C)c1
inactive: growth inhibition [1] -1% | inhibition [2] 12% | inhibition [3] 3% | outcome [5] | outcome [6] | outcome [7] | outcome [8]
active: growth inhibition [4] 91%

CN1CCN(c2ccnc3ccc(NC(=O)Nc4ccc(Cl)cc4)cc23)CC1
active: growth inhibition [1] 99% | growth inhibition [4] 103%
inactive: inhibition [2] 11% | inhibition [3] 0% | outcome [5] | outcome [6] | outcome [7] | outcome [8]

CC(NC(=O)c1ccc(O)c(-c2ccc(Cl)c(Cl)c2)c1)C(=O)NCCN1CCCC1 (stereo unspecified)
active: growth inhibition [4] 99%
inactive: growth inhibition [1] 9% | inhibition [2] -5% | inhibition [3] -2% | outcome [5] | outcome [6] | outcome [7] | outcome [8]

CC1CCCN(S(=O)(=O)c2cc(Br)cc3c2N(C(=O)C2CC2)CC3)C1 (stereo unspecified)
active: growth inhibition [1] 70% | growth inhibition [4] 83%
inactive: inhibition [2] -14% | inhibition [3] -3% | outcome [5] | outcome [6] | outcome [7] | outcome [8]

CCN(CC)CCCC(C)Nc1c2ccccc2nc2c1ccc1ccccc12 (stereo unspecified)
inactive: growth inhibition [1] 34% | inhibition [2] 18% | inhibition [3] 3% | outcome [5] | outcome [6] | outcome [7] | outcome [8]
active: growth inhibition [4] 96%

O=c1ccc2ccc(F)c3c2n1CC3CN1CCC(NCc2cccc(-c3cccs3)c2)CC1 (stereo unspecified)
active: growth inhibition [1] 75% | growth inhibition [4] 100%
inactive: inhibition [2] 17% | inhibition [3] 0% | outcome [5] | outcome [6] | outcome [7] | outcome [8]

O=C(Nc1cc(Cl)cc(Cl)c1)Nc1ccnc2ccccc12
inactive: inhibition [2] 15% | inhibition [3] -2% | outcome [5] | outcome [6] | outcome [7] | outcome [8]
active: growth inhibition [1] 65% | growth inhibition [4] 96%

Cc1cccc2[nH]c(-c3ccc(-c4ccc(NC(=O)C5CCN(C)CC5)cc4)cc3)nc12
active: growth inhibition [1] 92% | growth inhibition [4] 100%
inactive: inhibition [2] 28% | inhibition [3] 1% | outcome [5] | outcome [6] | outcome [7] | outcome [8]

Cc1nc(-c2cccc(C(F)(F)F)c2)n2nc(Nc3ccc(OCCN4CCCC4)cc3)ncc12
inactive: growth inhibition [1] 29% | inhibition [2] 30% | inhibition [3] -3% | outcome [5] | outcome [6] | outcome [7] | outcome [8]
active: growth inhibition [4] 99%

COc1cc2nc(N3CCN(C(=O)c4ccc(N(C(=O)OC(C)(C)C)C(=O)OC(C)(C)C)cc4)CC3)nc(N)c2cc1OC
inactive: growth inhibition [1] 19% | inhibition [2] 12% | inhibition [3] 1% | outcome [5] | outcome [6] | outcome [7] | outcome [8]
active: growth inhibition [4] 96%

O=c1c(NCCCN(Cc2ccc(F)cc2)c2ccccn2)c(NCc2ccncc2)c1=O
inactive: inhibition [2] 30% | inhibition [3] 3% | outcome [5] | outcome [6] | outcome [7] | outcome [8]
active: growth inhibition [1] 95% | growth inhibition [4] 101%

CC(CCCCC(=O)Nc1ccc(CC(C)NCCc2cccc(Cl)c2)cc1)NCCc1cccc(Cl)c1 (stereo unspecified)
active: growth inhibition [4] 91%
inactive: growth inhibition [1] -1% | inhibition [2] 28% | inhibition [3] -1% | outcome [5] | outcome [6] | outcome [7] | outcome [8]

Cc1cccc2[nH]c(-c3ccc(-c4ccc(CN5CCCC(O)C5)cc4)cc3)nc12 (stereo unspecified)
inactive: inhibition [2] 41% | inhibition [3] 6% | outcome [5] | outcome [6] | outcome [7] | outcome [8]
active: growth inhibition [1] 54% | growth inhibition [4] 100%

COc1cc2nc(NCC3CCN(C(=O)c4ccc(-c5ccc(C(=O)N(C)C)cc5C)cc4)CC3)nc(N)c2cc1OC
active: growth inhibition [4] 101%
inactive: growth inhibition [1] 34% | inhibition [2] 2% | inhibition [3] 1% | outcome [5] | outcome [6] | outcome [7] | outcome [8]

COC(=O)c1cccc(N2CCN(CCCNC(=O)/C(=C/C=C/c3cc4cc(Cl)c(Cl)cc4[nH]3)OC)CC2)c1
inactive: inhibition [2] 38% | inhibition [3] -1% | outcome [5] | outcome [6] | outcome [7] | outcome [8]
active: growth inhibition [1] 59% | growth inhibition [4] 100%

Cc1cccc2[nH]c(-c3ccc(-c4ccc(CN5CCCC(N)C5)cc4)cc3)nc12 (stereo unspecified)
inactive: inhibition [2] 33% | inhibition [3] -3% | outcome [5] | outcome [6] | outcome [7] | outcome [8]
active: growth inhibition [1] 101% | growth inhibition [4] 99%
